FAS TE block – blocks the thioesterase domain of human fatty acid synthase | P49327 | recombinant FAS-TE, OMFH fluorogenic substrate, fluorescence endpoint | inhibition, % at 15 µM | 0.67% of 360,000 active | AID 602261;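 active means compounds whose normalised, plate-corrected inhibition of enzyme fluorescence in the single-dose primary screen is 50% or more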
Target sequence (P49327 whole entry, looked up, the tested form may be a part): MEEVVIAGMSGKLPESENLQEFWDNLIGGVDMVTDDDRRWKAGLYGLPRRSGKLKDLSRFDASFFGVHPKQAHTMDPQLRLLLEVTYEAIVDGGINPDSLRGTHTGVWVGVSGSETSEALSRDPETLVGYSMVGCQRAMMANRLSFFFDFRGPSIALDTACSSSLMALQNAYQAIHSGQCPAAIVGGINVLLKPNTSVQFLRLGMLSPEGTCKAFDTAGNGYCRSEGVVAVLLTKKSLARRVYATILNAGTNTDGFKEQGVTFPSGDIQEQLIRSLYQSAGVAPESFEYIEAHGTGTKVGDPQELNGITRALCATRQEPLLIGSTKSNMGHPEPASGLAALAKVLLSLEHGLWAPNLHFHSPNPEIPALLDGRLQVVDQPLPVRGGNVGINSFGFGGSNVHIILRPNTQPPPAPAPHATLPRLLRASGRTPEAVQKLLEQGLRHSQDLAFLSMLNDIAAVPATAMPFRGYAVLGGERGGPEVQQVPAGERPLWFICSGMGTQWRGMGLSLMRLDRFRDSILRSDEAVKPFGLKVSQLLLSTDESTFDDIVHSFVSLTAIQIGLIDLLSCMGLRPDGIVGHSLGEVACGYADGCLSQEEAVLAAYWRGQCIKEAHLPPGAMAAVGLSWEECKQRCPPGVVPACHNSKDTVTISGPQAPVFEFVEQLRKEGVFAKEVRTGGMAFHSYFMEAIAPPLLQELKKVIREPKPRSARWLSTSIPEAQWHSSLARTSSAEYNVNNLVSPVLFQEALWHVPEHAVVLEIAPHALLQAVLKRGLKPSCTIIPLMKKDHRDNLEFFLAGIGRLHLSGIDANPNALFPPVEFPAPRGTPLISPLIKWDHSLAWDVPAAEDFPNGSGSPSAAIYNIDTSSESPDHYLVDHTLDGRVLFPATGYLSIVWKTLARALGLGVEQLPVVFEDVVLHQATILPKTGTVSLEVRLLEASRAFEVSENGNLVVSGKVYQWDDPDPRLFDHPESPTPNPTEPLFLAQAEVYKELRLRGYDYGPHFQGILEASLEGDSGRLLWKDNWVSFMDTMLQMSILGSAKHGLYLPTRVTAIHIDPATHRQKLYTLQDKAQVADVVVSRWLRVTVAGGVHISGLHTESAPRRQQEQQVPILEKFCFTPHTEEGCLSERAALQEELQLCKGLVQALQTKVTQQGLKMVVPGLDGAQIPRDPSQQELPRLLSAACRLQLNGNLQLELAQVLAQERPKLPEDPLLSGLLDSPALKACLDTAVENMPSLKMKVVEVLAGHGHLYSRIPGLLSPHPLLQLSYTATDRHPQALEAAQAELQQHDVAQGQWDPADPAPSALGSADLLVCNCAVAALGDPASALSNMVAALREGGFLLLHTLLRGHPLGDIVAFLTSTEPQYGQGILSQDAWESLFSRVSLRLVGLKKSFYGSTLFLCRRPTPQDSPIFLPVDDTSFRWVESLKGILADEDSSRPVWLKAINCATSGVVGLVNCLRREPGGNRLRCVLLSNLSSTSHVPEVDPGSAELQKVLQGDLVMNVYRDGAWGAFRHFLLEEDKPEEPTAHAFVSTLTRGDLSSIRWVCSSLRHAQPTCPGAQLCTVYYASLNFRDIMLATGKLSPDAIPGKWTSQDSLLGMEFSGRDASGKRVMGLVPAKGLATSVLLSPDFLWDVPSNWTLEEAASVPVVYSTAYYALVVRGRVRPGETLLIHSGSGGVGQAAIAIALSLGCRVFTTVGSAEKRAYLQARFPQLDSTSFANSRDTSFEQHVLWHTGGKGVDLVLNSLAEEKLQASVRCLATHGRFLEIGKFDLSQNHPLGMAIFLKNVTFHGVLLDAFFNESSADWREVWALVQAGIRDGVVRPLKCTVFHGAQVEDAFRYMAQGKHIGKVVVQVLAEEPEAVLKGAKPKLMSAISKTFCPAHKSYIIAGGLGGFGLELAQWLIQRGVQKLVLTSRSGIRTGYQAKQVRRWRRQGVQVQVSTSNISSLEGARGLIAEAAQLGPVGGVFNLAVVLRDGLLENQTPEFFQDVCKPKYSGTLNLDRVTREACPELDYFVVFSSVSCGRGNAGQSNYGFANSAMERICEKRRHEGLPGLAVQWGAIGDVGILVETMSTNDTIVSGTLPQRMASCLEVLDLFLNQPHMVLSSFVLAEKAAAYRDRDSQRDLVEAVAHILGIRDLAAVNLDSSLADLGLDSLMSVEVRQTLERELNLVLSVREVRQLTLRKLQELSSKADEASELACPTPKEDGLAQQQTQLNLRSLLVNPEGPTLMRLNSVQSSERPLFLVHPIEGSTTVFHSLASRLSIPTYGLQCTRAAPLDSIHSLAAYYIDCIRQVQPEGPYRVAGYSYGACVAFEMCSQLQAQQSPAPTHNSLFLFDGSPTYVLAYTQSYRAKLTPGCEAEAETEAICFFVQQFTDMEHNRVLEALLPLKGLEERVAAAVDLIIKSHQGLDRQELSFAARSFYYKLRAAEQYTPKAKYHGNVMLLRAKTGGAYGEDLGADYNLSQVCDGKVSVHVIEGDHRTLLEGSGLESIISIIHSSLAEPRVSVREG
Myeloid diff MLP – compounds promoting myeloid differentiation; calls only at 10 µM; 1% of 360,000 active; ER-HoxA9 myeloid progenitors, lysozyme-GFP differentiation, flow cytometry;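 active means normalized GFP-positive differentiation at or above the plate's own cutoff, the solvent-only control mean plus 3 SD; inconclusive means no clear call, values can overlap the other calls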;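 further: cells exposed to compound for four days before flow analysis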
MPTP inh – inhibitors of mitochondrial permeability transition pore; 1.4% of 360,000 active; isolated mouse mitochondria, Ca2+ swelling absorbance, 30 min; inhibition, % at 10 µM;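 active means inhibition of 50% or more, scaled per plate between neutral and stimulator controls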
GRIN3A LBD mod – modulates the human NR3A ligand-binding domain. Tm shift relative to glycine control, % at 25 µM. 2.5% of 340,000 active. NR3A LBD differential scanning fluorimetry, Tm shift; 0% = protein alone, 100% = glycine-bound protein. AID 1259313;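 active means melting temperature shift of at least 10% of the positive control shift, at one fixed dose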
rCAG RNA binder – molecules binding r(CAG) RNA repeats; 1.3% of 370,000 active; r(CAG) RNA repeat, TO-PRO-1 dye displacement fluorescence; inhibition, % at 3 µM;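 active means inhibition above the plate cutoff, the mean of all test compounds on that plate plus 3 SD, cut at about 35% in these data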;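 further: higher means more dye released from RNA so lower well fluorescence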
Myeloid diff CP1 – promotes myeloid progenitor differentiation | 2% of 2,300 active | ER-HoxA9 myeloid progenitors, GFP/Mac1 double-positive flow | calls only | shares compounds with Myeloid diff MLP;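 active means share of green or green-and-red cells above 9 and 9% in run 1 or 4 and 3% in run 2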
GFP autofluor – compound fluorescence in myeloid differentiation counter-screen. shares compounds with Myeloid diff MLP. ER-HoxA9 myeloid progenitors, no estrogen, GFP autofluorescence flow cytometry; vehicle wells 0%, positive control 100%. fluorescence response, % (concentration not given with the values). 7.4% of 2,300 active. AID 651707;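 active means over 5% cells positive for green fluorescent reporter, or over 2% positive for both it and APC stain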
rCAG bind conf – r(CAG) RNA repeat binding, confirmation; TO-PRO-1 dye displacement fluorescence; shares compounds with rCAG RNA binder; inhibition, % at 3 µM; 70% of 4,300 active;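 active means inhibition above a per-plate cutoff, the mean inhibition of sample wells plus 3 SD, cut at about 35% in these data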;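 further: loss of TO-PRO-1 fluorescence as compound displaces dye from 1x1 AA loop RNA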
DNA CAG counter – disrupts DNA CAG TO-PRO-1 complex, flagging rCAG hits; shares compounds with rCAG RNA binder; inhibition, % at 3 µM; 94% of 4,300 active; d(CAG) DNA oligo TO-PRO-1 dye displacement, fluorescence;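 active means inhibition above its plate's cutoff, the mean test-well inhibition plus 3 SD, cut at about 4.8% in these data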;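 further: hits displace the dye from DNA and so lower well fluorescence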
DNA CAG DR – DNA CAG dye complex inhibition, dose response counter-screen. shares compounds with rCAG RNA binder. DNA CAG/GTC duplex TO-PRO-1 dye displacement fluorescence. IC50, µM. 20% of 250 active. AID 686960; in the data active means IC50 below about 10 µM
Each line names hits and unclear results; the compound was inactive in the other large screens (follow-up assays come after a bar, where shown). A selection: hits, their analogues and other compounds. The true share with any hit is near 5.7%.

Cc1ccc(-n2c(O)c(C=Nc3ccccc3-c3n[nH]c(=S)[nH]c3=O)c3ccccc3c2=O)cc1C	rCAG RNA binder 76.5 | Myeloid diff CP1 inactive | GFP autofluor inactive | rCAG bind conf 81.4 | DNA CAG counter 47.6
O=c1[nH]cc(-c2ccc(Br)cc2)n1Cc1ccccc1	none | Myeloid diff CP1 inactive | GFP autofluor inactive
Cc1sc(NC(=O)C2CCCO2)c(C(N)=O)c1C (configuration not stated)	rCAG RNA binder 42 | rCAG bind conf inactive | DNA CAG counter inactive
COc1ccc(C2=C/C(=C\c3ccccc3OC(C)=O)C(=O)O2)cc1	none
O=C(c1ccc(S(=O)(=O)N2CCOCC2)cc1)N1CCN(c2ccc(F)cc2)CC1	none | Myeloid diff CP1 inactive | GFP autofluor inactive
O=C(N/N=C/c1ccc([N+](=O)[O-])o1)c1ccc2c(c1)OCO2	none | Myeloid diff CP1 inactive | GFP autofluor inactive
COc1ccc(NS(=O)(=O)c2ccc(NC(=S)NC(=O)/C=C/c3ccccc3)cc2)nn1	rCAG RNA binder 40 | rCAG bind conf 51 | DNA CAG counter 17
CCOC(=O)c1c(NC(C)=O)sc(/C(C)=N/Nc2ccc(C(=O)O)cc2)c1C	rCAG RNA binder 40.0 (no result: Myeloid diff MLP) | rCAG bind conf inactive | DNA CAG counter inactive
CCCOc1ccc(N2C(=O)CC(S/C(N)=N/N=C(\C)c3cccs3)C2=O)cc1 (configuration not stated)	rCAG RNA binder 65.7 (no result: GRIN3A LBD mod) | Myeloid diff CP1 inactive | GFP autofluor inactive | rCAG bind conf 70.3 | DNA CAG counter 26.0 | DNA CAG DR inactive
O=C(Nc1cccc(C(=O)O)c1)/C(=C\c1ccc2c(c1)OCO2)NC(=O)c1ccc(Br)cc1	rCAG RNA binder 42.7 | rCAG bind conf inactive | DNA CAG counter 6.9
Cc1cc(NS(=O)(=O)c2ccc(NC(=O)CCCOc3ccccc3C)cc2)no1	rCAG RNA binder 37.8 | rCAG bind conf inactive | DNA CAG counter 8.8
Cc1ccc(NC(=O)c2ccc(NCCCN3CCC(C)CC3)c([N+](=O)[O-])c2)cc1F	none | Myeloid diff CP1 inactive | GFP autofluor inactive
Cc1ccccc1C(=O)Nc1ccc2c(C#N)c3nc4ccccc4nc3n2c1	Myeloid diff MLP active, rCAG RNA binder 36.0 | Myeloid diff CP1 inactive | GFP autofluor 2.3 | rCAG bind conf inactive | DNA CAG counter 14.3
COc1ccc(CN(C)S(=O)(=O)c2nnc(NC(=O)c3cccc(C)c3)s2)cc1OC	rCAG RNA binder 66.9 | rCAG bind conf 52.9 | DNA CAG counter 16.6
NC(=O)CCC(NS(=O)(=O)c1ccc(Cl)cc1)C(=O)NCC1CCCCC1 (configuration not stated)	none | Myeloid diff CP1 inactive | GFP autofluor inactive
COc1ccc(NC(=O)C[C@H]2C(=O)N(c3ccc(Br)cc3)C[C@@H]2CSC)cc1	none (no result: GRIN3A LBD mod) | Myeloid diff CP1 inactive | GFP autofluor inactive
COC(=O)N1C[C@H](OC(=O)c2ccc(-c3ccccc3)cc2)[C@H]2C[C@@H]1c1ccccc1O2	none (no result: FAS TE block, Myeloid diff MLP, MPTP inh, GRIN3A LBD mod)
CCOc1ccc(N(CC(=O)Nc2c(C)cc(C)cc2C)C2=NC3CS(=O)(=O)CC3S2)cc1 (configuration not stated)	none (no result: GRIN3A LBD mod)
Cc1ccccc1N=Nc1c(N)n[nH]c1N	none
CC1=Nc2nc(N3CCCCC3)c(C#N)c3c4c(nc(c23)N1)N(c1ccc(C(C)C)cc1)C(=O)C4	Myeloid diff MLP active, rCAG RNA binder 62.4 | Myeloid diff CP1 inactive | GFP autofluor inactive | rCAG bind conf 38.5 | DNA CAG counter 21.7
COc1ccc(-c2oc3ccc(-c4cc(OC)c(OC)c(OC)c4)cc3c2-c2ccc(OC)nc2)cc1	none
Cc1ccc(OCc2nnc(SCC(=O)Nc3ccc(S(=O)(=O)Nc4cc(C)nc(C)n4)cc3)n2Cc2ccco2)cc1	rCAG RNA binder 37.8 (no result: FAS TE block, Myeloid diff MLP, MPTP inh, GRIN3A LBD mod) | rCAG bind conf 46.8 | DNA CAG counter 13.1
COc1ccc(N2CCCN(CC(=O)Nc3ccccc3C)CC2)cc1	none (no result: FAS TE block, Myeloid diff MLP, MPTP inh, GRIN3A LBD mod)
CCOc1ccc(NS(=O)(=O)c2ccc(NS(=O)(=O)c3ccccc3)cc2)cc1	rCAG RNA binder 36.4 | Myeloid diff CP1 inactive | GFP autofluor inactive | rCAG bind conf inactive | DNA CAG counter inactive
N#CC1=C(S)N(c2ccccc2)C(c2ccc(-c3cc(Cl)ccc3Cl)o2)NC1=O (configuration not stated)	rCAG RNA binder 58.7 | Myeloid diff CP1 inactive | GFP autofluor inactive | rCAG bind conf 54.8 | DNA CAG counter 18.4 | DNA CAG DR 5.5
Cc1ccc(-c2n[nH]c3c2C(c2ccccc2)N(c2ccc(C(=O)O)cc2)C3=O)cc1 (configuration not stated)	rCAG RNA binder 45 | rCAG bind conf inactive | DNA CAG counter 6.2
Cc1oc2cc3oc(=O)c(CC(=O)N[C@@H](C)C(=O)NC(Cc4ccc(Cl)cc4)C(=O)O)c(C)c3cc2c1C (some centres not stated)	none
COc1ccc(OC)c(C=NNC(=O)c2ccccc2NS(=O)(=O)c2cccs2)c1	Myeloid diff MLP active, rCAG RNA binder 59.7 | Myeloid diff CP1 inactive | GFP autofluor inactive | rCAG bind conf 50.5 | DNA CAG counter 15.3
C[C@@H]1CN([C@H](C)CO)C(=O)c2cc(C#CC3CCCCC3)cnc2O[C@H]1CN(C)Cc1cccnc1	none (no result: GRIN3A LBD mod) | Myeloid diff CP1 inactive | GFP autofluor inactive
Cc1cc2cc3c(cc2nc1SCC(=O)N1c2ccccc2CC1C)OCO3 (configuration not stated)	none
c1ccc(C2=Nc3ccccc3OC2)cc1	none | Myeloid diff CP1 inactive | GFP autofluor inactive
CC1CCN(CC2C(=O)O[C@@H]3C[C@@]4(C)CCC[C@H](C)C4=C[C@H]23)CC(C)(C)C1 (some centres not stated)	none | Myeloid diff CP1 inactive | GFP autofluor inactive
CCOc1ccccc1C(=O)N1CCN(c2cccc(Cl)c2)CC1	none | Myeloid diff CP1 inactive | GFP autofluor inactive
CC(C)OP(=O)(OC(C)C)C1(NS(=O)(=O)c2ccc(Cl)cc2)C=C(Cl)C(=O)C(Cl)=C1	rCAG RNA binder 40 | rCAG bind conf inactive | DNA CAG counter 5.9
Cc1c(C(=O)NNC(=S)Nc2ccc(S(N)(=O)=O)cc2)oc2ccccc12	rCAG RNA binder 52.3 | Myeloid diff CP1 inactive | GFP autofluor inactive | rCAG bind conf inactive | DNA CAG counter 11.0
COc1cc(C)c(C(=O)Oc2cc(C)c(C(=O)O)c(O)c2C)c(O)c1C	rCAG RNA binder 87 | rCAG bind conf 84 | DNA CAG counter 52
Cc1ccc([C@@H]2CC=C(C(=O)O)[C@H](c3ccccc3)N2S(=O)(=O)c2ccc(C)cc2)cc1	rCAG RNA binder 56 | rCAG bind conf 59 | DNA CAG counter 22
Cc1cc(/C=C2\SC(=S)NC2=O)c(C)[nH]1	rCAG RNA binder 34.6 | Myeloid diff CP1 inactive | GFP autofluor 7.3 | rCAG bind conf inactive | DNA CAG counter 6.9

Screening data: PubChem BioAssay, several laboratories
